Bioassay records (PubChem)
Sampled rows, rich in hits. Any-hit rate of the full collection: about 19%.
HT1080-NT tox: kills 2HG-producing HT-1080-NT fibrosarcoma cells. HT-1080-NT fibrosarcoma viability, CellTiter-Glo ATP luminescence, 48 h. Potency, µM (highest dose often 46.1 µM), inactives show at the highest dose activity, negative = less viability, actives largely listed as cytotoxic. hit rate 1.6% among 360,000. AID 686970;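 further: NT is the 2HG producing partner of a matched IDH1 knockdown line; potency means the concentration at half of the fitted maximal effect; 0% = DMSO-treated cells and -100% = media-only wells without cells; nearly all actives have a fitted effect of over 55% in size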
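Viability of the 2HG-overproducing fibrosarcoma line after 48 hours of compound exposure at 37 degrees C was determined by luminescence with CellTiter-Glo, and concentration-effect curves were then fitted and categorized.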
DT40 TDP1 CPT: growth inhibition of DT40 Tdp1-/-;hTDP1 cells with camptothecin (screen for TDP1 inhibitors); chicken DT40 Tdp1-/-;hTDP1 cells + 20 nM CPT, ATP luminescence, 48 h; Potency, µM (titrated, usually from 46.2 µM), for the others: at the highest dose activity change, negative = growth inhibition, actives largely listed as inhibitors; hit rate 12% among 420,000; further: potency means the concentration at half of the fitted maximal effect; nearly all actives have a fitted effect of over 55% in size
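Chicken DT40 Tdp1-/- cells stably complemented with human TDP1 were seeded at 400 cells/well in medium containing 20 nM camptothecin, exposed to pin-transferred compounds, and grown at 37 °C for at least 48 hr. Viability was read as ATP luminescence.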
HT1080 IDH1KD tx: toxicity to HT-1080 IDH1 knockdown cells (counter line). Potency, µM (highest dose often 46.1 µM), without a hit: at the top dose activity, negative = toxicity, hits mostly cytotoxic. AID 686971. hit rate 2% among 360,000. HT-1080 IDH1 knockdown viability, ATP luminescence, 48 h;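 further: potency means the concentration at half of the fitted maximal effect; 0% = DMSO wells and -100% = cell-free medium wells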
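IDH1KD HT-1080 cells, 750/well, RPMI + 5% FBS; compound pinned after 2 h settling; 48 h, 37 °C; CellTiter-Glo luminescence; % activity normalised to DMSO and no-cell wells; curves fitted, classed by r2 and efficacy.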
IL1B secr inh: inhibitors of inflammasome signaling (IL-1 beta secretion). THP-1 LPS/ATP IL-1B secretion, AlphaLISA, 16 h; stronger effect = lower value. activity change, % at 57.5 µM. hit rate 4.7% among 360,000. AID 743279; in the data active means activity change below about -50%; inconclusive means mostly about -30% to -49%
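Secreted IL-1B measured by AlphaLISA bead assay after 16 h compound exposure of THP-1 cells; compounds (final up to 57.5 uM) added 1 h before LPS (250 ng/mL) and ATP (1.25 mM) stimulation; lower signal means less secretion.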
DT40 TDP1 no CPT: qHTS for Inhibitors of human tyrosyl-DNA phosphodiesterase 1 (TDP1): qHTS in cells in absence of CPT | DT40 Tdp1-/- hTDP1 cells, no CPT, ATP luminescence, 48 h | Potency, µM (titrated, usually from 46.2 µM), without a hit: top-dose activity change, negative = growth inhibition, usual class: inhibitors | hit rate 15% among 420,000 | AID 686978, 2013; further: potency means the concentration at half of the fitted maximal effect; nearly all actives have a fitted effect of over 55% in size
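DT40 Tdp1-/-;hTDP1 cells, no CPT (DMSO vehicle only), 400 cells/well; compounds pin-transferred; ≥48 hr, 37 °C; CellTiter-Glo 30 min RT dark, luminescence read.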
* hit, by the source's call; ? = inconclusive; · = no result shown; [ ] = remark or other dose. Unless noted, the call rests on the fitted dose curve; in most records, active means well fitted curve in the direction sought with a large enough effect; inconclusive means small, poorly fitted or top-dose-only effect, or another doubt; inactive means no such curve, though single readings can be large; an effect the other way counts as inactive or inconclusive. Unless noted, on the % scale 0 is the no-effect control and ±100 the full control effect.

SMILES | HT1080-NT tox | DT40 TDP1 CPT | HT1080 IDH1KD tx | IL1B secr inh | DT40 TDP1 no CPT
COc1ccc(C(=O)/C=C/c2cn(CN3CCN(C)CC3)c3ccccc23)cc1 | -3.1%[9.24 µM] | -26.6% | ? | -68.2* | ?
COc1cccc(C(=O)Nc2ccccc2C(=O)NCC2CCCO2)c1 (configuration not stated) | 2.8% | ? | -9.9% | ? | ?
CCOc1ccc(NC(=O)NCCN2CCN(c3cccc(C)c3C)CC2)cc1 | 1.3% | 20.6µM* | 2.4% | -2.9 | 20.6µM*
C[C@H](NC(=O)[C@H]1N2C(=O)c3ccccc3C2SC1(C)C)C(=O)NCC1CCCO1 (some centres not stated) | 16.8% | 2.3% | 9.2% | 0.0 | 29.1%
CCN(CC)C(=O)C1=C(C)N(CCC2=CCCCC2)C(=O)C(CC(=O)NCc2cccs2)C1 (configuration not stated) | -0.3% | -15.5% | -0.1% | ? | -27.7%
CCC(C)(C)C1CCc2c(sc(N)c2C(N)=O)C1 (configuration not stated) | -2.5% | 20.6µM* | -9.9% | -15.2 | 20.6µM*
COc1ccc(NC(=O)CN(C)S(=O)(=O)c2ccc3c(c2)CCCN3C(C)=O)cc1Cl | · | ? | · | · | 20.6µM*
CCN1C(=O)/C(=C/C=C2\C=CN(CC)c3ccccc32)SC1=S | 13.4% | 16.4µM* | 13.9% | -0.9 | 16.4µM*
O=Cc1s/c(=N\S(=O)(=O)c2ccccc2)n(CCCCl)c1Cl | 7.31µM* | 0.517µM* | 7.31µM* | -101.5* | 0.731µM*
O=C(CSc1nccn1C1CCCC1)Nc1cccc(F)c1 | · | -29.6% | · | · | -21.1%
Cc1cc(C)cc(NC(=O)C(Nc2ccccc2)c2ccccc2)c1 (configuration not stated) | -8.5% | 18.4µM* | -11.5% | -1.3 | -27.4%
CCCCn1c(SCC(=O)Nc2ccc(C)c(S(=O)(=O)N3CCOCC3)c2)nnc1C(CC)N(C)C (configuration not stated) | 1.1% | 0.7% | -7.3% | -13.9 | -17.5%
Cc1ccc(-c2c(C#N)c(N)nc3c2CCCCC3)o1 | 1.9% | ? | 1.8% | 15.6 | -14.9%
COc1cccc(-c2nc(-c3ccc(Br)o3)no2)c1 | ? | -11.4% | 5.1% | -12.0 | -15.1%
O=C(Nc1ccc2c(c1)CN(Cc1ccc(CO)o1)CC2)c1ccc(C(F)(F)F)cc1 | -13.6% | ? | ? | ? | ?
CN(c1ccccc1)S(=O)(=O)c1ccc(C(=O)Nc2nnc(C3CC3)o2)cc1 | -10.2% | 2.3% | 0.1% | -6.3 | 6.6%
COc1ccccc1CNC(=O)C1CC2Cn3c(nc4cc5ccccc5cc43)C2N1C (configuration not stated) | 0.2% | -51.8% | 1.4% | 44.5 | ?
Cc1ccc(-n2c(C)cc(/C=C3/SC(=O)N(CC(=O)N4CCOCC4)C3=O)c2C)nc1 | 15.9% | -13.9% | 3.7% | 13.9 | -18.3%
CC(C)NC(=O)N[C@H]1C=C[C@H](CC(=O)NCc2ccc(Oc3ccccc3)cc2)O[C@@H]1CO | -1.9% | -28.7% | -2.0% | 32.1 | ?
COc1ccccc1CNc1nc(NCc2ccc(C)cc2C)c2sccc2n1 | ? | 4.61µM* | ? | -79.6* | 9.2µM*
CCCS(=O)(=O)c1c(S(=O)(=O)CCC)c2ccc(C(C)=O)cn2c1C(=O)OC | -12.2% | ? | -4.5% | -135.6* | -7.3%
CC(C)(C)OC(=O)N1CCC(c2c(C(=O)NCCc3ccccc3)cnn2-c2ccc(F)cc2)CC1 | · | ? | · | · | 16.4µM*
CCOc1ccc(NC(=O)COC(=O)c2ccc3ncsc3c2)cc1OCC | 4.0% | 23.1% | -0.1% | 1.1 | 2.8%
CN(C)CCCN1c2ccccc2Sc2ccc(C(F)(F)F)cc21 | · | ? | · | -62.2* | 23.7µM*
Cc1ccc(OCc2cc(C(=O)N3CCN(CC(=O)NC(C)C)CC3)no2)cn1 | 13.3% | -20.8% | 11.5% | 20.4 | 4.6%
SMILES | HT1080-NT tox | DT40 TDP1 CPT | HT1080 IDH1KD tx | IL1B secr inh | DT40 TDP1 no CPT
c1ccc(CN2CCN(C3=Nc4cccc5cccc3c45)CC2)cc1 | -5.1% | ? | -17.6% | -89.7* | ?
Cc1ccc(NC(=O)c2c(C)oc3nc(C)nc(N4CCCC4)c23)c(C)c1 | · | -2.1% | · | · | -9.7%
CCOC(=O)c1c(N/N=C/c2cccnc2)n[nH]c1C | ? | 13µM* | ? | -16.5 | 13µM*
Cc1ccc(Cl)cc1-n1c(=O)c2sc3ccccc3c2n(CC(=O)NC2CCCC2)c1=O | · | -28.1% | · | · | ?
Cc1ccc(-c2cnn(-c3ccccc3)c2N)cc1 | -21.9% | ? | -22.0% | 0.0 | 10.3%
CC[C@@H]1C/C=C\Cc2ccccc2[C@H](C(=O)C[C@@H](O)CC(C)=O)OC1=O | -1.5% | 13µM* | 5.0% | 60.6 | ?
Cc1ccc(NC(=O)C2CCN(c3ncnc4c3nc3n4CCCCC3)CC2)nc1 | 2.1% | 23.1µM* | -25.5% | -16.5 | 20.6µM*
COc1ccc(-c2coc3c(C(=O)Nc4cccc(NS(C)(=O)=O)c4)cccc23)c(C)c1 | ? | ? | ? | -14.9 | 20.6µM*
COc1ccc(C/C(N)=N/OC(=O)c2cccc([N+](=O)[O-])c2)cc1 | -0.6% | ? | -9.4% | -11.9 | ?
CCOC(=O)c1c(C)oc2nc(C)nc(NCCc3ccc(S(N)(=O)=O)cc3)c12 | · | 23.1µM* | · | · | 14.6µM*
c1ccc2c(C(c3nnnn3-c3ccc4c(c3)OCCO4)N3CCCCC3)ccnc2c1 (configuration not stated) | -18.9% | ? | -13.3% | ? | ?
COc1ccc(Cl)cc1NC(=O)COC(=O)c1cc(C)oc1C | -2.2% | ? | 5.1% | -28.3 | 3.26µM*
CCN(C[C@H]1N[C@@](C)(C(=O)OC)[C@H]2C(=O)N(C)C(=O)[C@@H]12)C(=O)Nc1ccc(OC)cc1 | -3.0% | 3.1% | -6.6% | 0.0 | 2.7%
CCOc1cccc(C2c3c(oc4ccccc4c3=O)C(=O)N2c2nc(C)c(C(=O)OC)s2)c1 (configuration not stated) | · | 10.4% | · | · | 0.8%
CC(C)COP(=O)(OCC(C)C)C(Nc1ccccc1)c1ccc2c(c1)OCO2 (configuration not stated) | -8.7% | 14.6µM* | -20.1% | -62.3* | ?
Cc1ccc(S(=O)(=O)N2C[C@H]3C(=O)C[C@@H](c4ccccc4F)N(S(=O)(=O)c4ccc(C)cc4)[C@H]3C[C@H]2c2ccccc2F)cc1 | 12.3% | 8.2µM* | 2.9% | -20.7 | 10.3µM*
COc1ccc(C(=O)CSc2nc(C)cc(=O)[nH]2)cc1 | -2.6% | -12.5% | -3.8% | 27.0 | -15.0%
CC(C)CC(=O)NC(=S)Nc1ccc(N2CCN(C(=O)c3cccs3)CC2)cc1 | ? | ? | ? | -57.7* | 20.6µM*
